High-throughput results as filed in PubChem BioAssay.
The list is not random: actives were taken first. Their share in the collection is about 3.5%.
TbPYK inhibitor – blocks Trypanosoma brucei pyruvate kinase. Q57TT1. TbPYK enzyme, Kinase-Glo Plus ATP luminescence, 45 min. Potency, µM (titrated, usually from 76.8 µM), without a hit: at the top dose activity, negative = inhibition, most hits filed as inhibitors. 0.12% of 410,000 active; further: on the % scale 0 is the no-effect control and ±100 the full control effect; nearly all actives have a fitted effect of over 50% in size
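TbPYK + substrate in 50 mM TEA pH 7.2, 100 mM KCl, 10 mM MgCl2, 0.05% BSA, 0.01% Tween-20; cpd pinned; ADP 130 uM final; 45 min RT; Kinase-Glo Plus 10 min; luminescence endpoint.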
NS1 inh – influenza NS1 inhibition | Potency, µM (highest dose often 46.1 µM), for the others: at the highest dose activity, positive = more growth | AID 2326 | 0.4% of 270,000 active; calls by dose curve; further: actives are rising curves; nearly all actives have a fitted effect of over 50% in size
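Read-out: OD600 growth recovery of NS1-expressing budding yeast. Cells grown overnight at 30C in -URA glucose medium, washed, resuspended and diluted 1:100 in 2% galactose assay medium, pH 6.0. Same strain lacking NS1 served as positive control.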
LmPK inh – blocks Leishmania mexicana pyruvate kinase activity | Q27686 | purified LmPK, Kinase-Glo ATP luminescence, 1 h | Potency, µM (top dose mostly 57.5 µM), for inactives: top-dose activity change, negative = inhibition, usual class: inhibitors | 0.37% of 290,000 active | AID 1721; further: on the % scale 0 is the no-effect control and ±100 the full control effect
Target sequence (Q27686 whole entry, looked up): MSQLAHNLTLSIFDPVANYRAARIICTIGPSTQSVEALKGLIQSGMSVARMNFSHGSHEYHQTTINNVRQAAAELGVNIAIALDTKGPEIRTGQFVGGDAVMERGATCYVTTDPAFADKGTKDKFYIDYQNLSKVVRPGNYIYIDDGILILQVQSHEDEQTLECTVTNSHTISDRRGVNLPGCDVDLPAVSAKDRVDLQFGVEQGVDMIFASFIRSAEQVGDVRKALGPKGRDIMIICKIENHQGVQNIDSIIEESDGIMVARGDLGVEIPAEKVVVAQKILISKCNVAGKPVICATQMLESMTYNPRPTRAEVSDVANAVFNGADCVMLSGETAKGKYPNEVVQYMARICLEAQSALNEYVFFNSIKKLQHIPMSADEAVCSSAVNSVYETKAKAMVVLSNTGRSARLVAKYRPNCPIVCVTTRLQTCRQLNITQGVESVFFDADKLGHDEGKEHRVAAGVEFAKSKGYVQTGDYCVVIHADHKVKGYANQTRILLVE
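In 50 mM imidazole pH 7.2 with 7 mM MgCl2, LmPK (0.1 nM) turned over PEP (0.5 mM) and ADP (0.1 mM) for 1 h at room temperature. Luciferase read-out of ATP.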
Sm TGR block – blocks Schistosoma mansoni thioredoxin glutathione reductase. purified TGR, DTNB reduction, TNB absorbance 405 nm. Potency, µM (top dose mostly 114 µM), without a hit: at the top dose activity change, negative = inhibition, most hits filed as inhibitors. 3% of 360,000 active. AID 485364; further: on the % scale 0 is the no-effect control and ±100 the full control effect; nearly all actives have a fitted effect of over 60% in size
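First, TGR (20 nM dispensed) and NADPH were mixed with compound. Second, a 15 min room-temperature incubation followed. Third, further NADPH and then DTNB were added to start the reaction. Finally, TNB absorbance was monitored kinetically.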
RE007 growth inh – less growth of the S. pombe RE007 Vpr strain | S. pombe RE007 Vpr strain, BacTiter-Glo ATP luminescence, 24 h | Potency, µM (doses to about 92.2 µM), for the others: at the top dose activity change, negative = less growth, hits mostly inhibitors | 0.21% of 360,000 active | AID 651644; active means well fitted falling curve with a large enough effect; inconclusive means small, poorly fitted or top-dose-only effect; inactive means no such curve, though single readings can be large or run the other way; further: on the % scale 0 is the no-effect control and ±100 the full control effect; nearly all actives have a fitted effect of over 50% in size
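Fission yeast RE007 carrying one integrated HIV-1 vpr copy, seeded at OD 0.01 in PMG+AL medium with 23 nL pinned compound. Grown 24 h at 30 degrees; viability read by BacTiter-Glo luminescence after 5 min.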
Giardia FBPA inh-1 – blocks Giardia fructose-bisphosphate aldolase activity; A8B2U2; purified Giardia FBPA; Potency, µM (series often up to 59.6 µM), for inactives: top-dose activity, negative = inhibition, actives largely listed as inhibitors; 0.71% of 290,000 active; further: on the % scale 0 is the no-effect control and ±100 the full control effect; nearly all actives have a fitted effect of over 55% in size
Target sequence (A8B2U2 whole entry, looked up): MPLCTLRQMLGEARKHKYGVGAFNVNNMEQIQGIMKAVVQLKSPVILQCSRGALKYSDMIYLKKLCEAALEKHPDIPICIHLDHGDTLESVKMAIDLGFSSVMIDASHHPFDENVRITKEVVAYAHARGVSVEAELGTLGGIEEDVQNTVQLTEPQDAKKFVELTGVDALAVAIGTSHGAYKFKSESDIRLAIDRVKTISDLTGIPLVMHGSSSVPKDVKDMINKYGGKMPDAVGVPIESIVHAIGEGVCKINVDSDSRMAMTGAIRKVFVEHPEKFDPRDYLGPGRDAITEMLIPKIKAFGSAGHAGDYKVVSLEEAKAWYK
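Giardia FBPA (40 nM reagent) was preincubated 10 min at RT with compound (up to 57.5 uM final), then substrate plus GAPDH/TPI/NAD/arsenate coupling system with diaphorase/resazurin was added; resorufin fluorescence (525/598 nm) was read after 20 min.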
Giardia growth – Giardia lamblia growth inhibition. shares compounds with Giardia FBPA inh-1. Giardia lamblia trophozoite growth inhibition. Potency, µM (doses to about 57.5 µM), for the others: top-dose activity change, negative = inhibition, actives largely listed as inhibitors. 5% of 1,500 active. AID 2785;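 further: trophozoites exposed to compound for 48 h at 37 °C; on the % scale 0 is the no-effect control and ±100 the full control effect; nearly all actives have a fitted effect of over 70% in size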
Mammalian tox – toxic to mammalian cells in Giardia aldolase counter-screen | mammalian cell viability counter-screen, qHTS | Potency, µM (highest dose often 57.5 µM), inactives show top-dose viability change, negative = toxicity, hits mostly inhibitors | shares compounds with Giardia FBPA inh-1 | 4% of 1,500 active;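 further: Chinese hamster ovary cells used as mammalian cytotoxicity surrogate; viability measured as cellular ATP by luminescence; compound exposure lasted 48 h before reading; on the % scale 0 is the no-effect control and ±100 the full control effect; nearly all actives have a fitted effect of over 60% in size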
Giardia FBPA inh-2 – confirmation of Giardia fructose-bisphosphate aldolase inhibitors | shares compounds with Giardia FBPA inh-1 | purified Giardia aldolase enzyme activity, qHTS | Potency, µM (series often up to 57.5 µM), for inactives: top-dose activity change, negative = inhibition, actives largely listed as inhibitors | 5% of 1,500 active; further: on the % scale 0 is the no-effect control and ±100 the full control effect; nearly all actives have a fitted effect of over 45% in size
Rabbit FBPA inh – selectivity test for Giardia aldolase inhibitors: rabbit aldolase. shares compounds with Giardia FBPA inh-1. Rabbit muscle FBPA enzyme inhibition, selectivity counter-screen. Potency, µM (top dose mostly 57.5 µM), for inactives: at the top dose activity, negative = inhibition, usual class: inhibitors. 4% of 1,500 active. AID 2794; further: on the % scale 0 is the no-effect control and ±100 the full control effect; nearly all actives have a fitted effect of over 60% in size
GAPDH coupling – counter-screen for Giardia aldolase inhibitors: GAPDH coupling enzyme; Potency, µM (series often up to 57.5 µM), inactives show top-dose activity change, negative = inhibition, most hits filed as inhibitors; GAPDH coupling enzyme counterscreen, biochemical, qHTS; shares compounds with Giardia FBPA inh-1; 6% of 1,500 active; further: on the % scale 0 is the no-effect control and ±100 the full control effect; nearly all actives have a fitted effect of over 55% in size
The depositor's hits bear a star; ? = inconclusive; · = no result given; [ ] = remark or other dose. Unless noted, the call rests on the fitted dose curve; in most records, active means well fitted curve in the direction sought with a large enough effect; inconclusive means small, poorly fitted or top-dose-only effect, or another doubt; inactive means no such curve, though single readings can be large; an effect the other way counts as inactive or inconclusive. Potency means the concentration at half of the fitted maximal effect.

SMILES | TbPYK inhibitor | NS1 inh | LmPK inh | Sm TGR block | RE007 growth inh | Giardia FBPA inh-1 | Giardia growth | Mammalian tox | Giardia FBPA inh-2 | Rabbit FBPA inh | GAPDH coupling
COc1cc(/C=N/NC(=O)c2cccnc2)ccc1OC(=O)c1ccc([N+](=O)[O-])cc1 | 0% | · | 0% | -9% | 6% | -1% | · | · | · | · | ·
CCCn1nnc(NC(=S)NC(=O)c2cccs2)n1 | 3% | -2% | ? | -34% | -24% | 5µM* | ? | -2% | 8% | 5% | 13%
O=C(Nc1ccc(C(=O)N2CCN(c3cccc(Cl)c3)CC2)cc1)c1nsc2ccccc12 | -4% | · | · | 11% | · | · | · | · | · | · | ·
COc1ccccc1N1CCN(C(C)C(=O)N2CC(C)OC(C)C2)CC1 (stereo not drawn) | -1% | · | -14% | -2% | 10% | 5.6µM* | 9%[10.4 µM] | 4% | -5% | -8% | 5%
Cc1ccc(S(=O)(=O)NC(=O)NC2CCCCC2)cc1 | 4% | · | · | · | · | · | · | · | · | · | ·
COc1cccc(/C=C/C(=O)Nc2ccc(OC)nc2)c1 | -2% | -43% | 4% | -13% | -9% | 22µM* | ? | -8% | -19% | -1% | -9%
CCOC(=O)c1cnc2cc(C(F)(F)F)ccc2c1Nc1ccc(F)cc1F | 2% | · | · | -2% | · | · | · | · | · | · | ·
Oc1ccc2ccccc2c1CN1CCCCC1 | 3% | · | · | · | -25% | · | · | · | · | · | ·
Cc1nnc(SCC2=C(C(=O)O)N3C(=O)C(NC(=O)C(C)n4nc(C(F)(F)F)cc4C)C3SC2)s1 (stereo not drawn) | -5% | · | -2% | 7.1µM* | 2% | 6.3µM* | -11% | -6% | 2% | 2% | 14%
CCOC(=O)c1c(C)[nH]c(C)c1C(=O)COC(=O)/C=C/c1ccc(OC)cc1 | 0% | · | · | -4% | 4% | · | · | · | · | · | ·
COc1cc(C(=O)O/N=C2\C=CC(=O)C=C2C)cc(OC)c1OC | -18% | 10% | -3% | 3.2µM* | -15% | 4µM* | -13%[38.3 µM] | ? | 28µM* | 32µM* | 32µM*
N=C1/C(=C/c2coc3ccccc3c2=O)C(=O)N=C2SC(c3ccco3)=NN12 | -6% | 0% | 7% | 10µM* | 10µM* | 16µM* | -14% | 4% | -2% | 6% | 11%
COC(=O)NC(NS(=O)(=O)c1ccccc1)(C(=O)OC)C(F)(F)F (stereo not drawn) | -2% | 10% | -2% | 9% | -1% | 1% | · | · | · | · | ·
CCCCNC(=O)Oc1c(Br)cc2sc(=O)oc2c1Br | · | -72% | 6% | 4% | · | 16µM* | -15% | 11% | -5% | 1% | -15%
CC1CCN(S(=O)(=O)c2nnc(NC(=O)c3cccc([N+](=O)[O-])c3)s2)CC1 | -12% | 16% | 1% | -2% | -5% | 14µM* | -3%[10.4 µM] | 2% | 16µM* | 25µM* | 16µM*
N#CCCN(Cc1cccnc1)C(=S)NC(=O)c1ccc(S(=O)(=O)N2CCCC2)cc1 | ? | · | -1% | -1% | 4% | 7.9µM* | 10% | 7% | -2% | 5% | 12%
COc1cccc(C(=O)N(Cc2cccnc2)c2nc3c(OC)ccc(C)c3s2)c1OC | 6%[15.4 µM] | · | · | 27% | · | · | · | · | · | · | ·
Cn1nnc(NC(=S)NC(=O)Cc2ccccc2)n1 | -2% | 1% | 5% | · | 1% | 1.6µM* | -13%[38.3 µM] | -5% | -7% | -5% | -1%
CCN(CC)CCn1c(-c2ccccc2)nc2c(NCc3ccccc3)nc(C)nc21 | · | · | · | · | · | 7% | · | · | · | · | ·
CCOC(=O)c1[nH]c2ccccc2c1NC(=O)c1ccc(OC(C)C)cc1 | -2% | · | · | -1% | · | · | · | · | · | · | ·
CC(C(=O)NC1C(=O)N2C(C(=O)O)=C(CSc3nnnn3C)CSC12)n1cc(Cl)cn1 (stereo not drawn) | -6% | · | 16% | ? | 3% | 18µM* | 13%[10.4 µM] | -4% | 1% | 2% | 2%
Cc1[nH]c(=S)[nH]c(=O)c1CCC1OCCO1 | 1% | 9% | 4% | 7% | · | 7.1µM* | 7%[38.3 µM] | -2% | 7% | 9% | -11%
CSc1ncc(C(=O)Nc2c(C)cccc2C)c(-c2ccccc2)n1 | 3% | · | · | 2% | · | · | · | · | · | · | ·
CSc1ccccc1NC(=O)CN(C)Cc1cccc(Cl)c1 | 17% | 1% | 6% | 15% | -21% | 22µM* | 9% | 17% | 5% | 4% | 11%
Cn1cc(C(=O)c2ccccc2)cc1-c1nc2ccccc2n1C | -2% | -92% | 5% | -8% | -3% | -2% | · | · | · | · | ·
SMILES | TbPYK inhibitor | NS1 inh | LmPK inh | Sm TGR block | RE007 growth inh | Giardia FBPA inh-1 | Giardia growth | Mammalian tox | Giardia FBPA inh-2 | Rabbit FBPA inh | GAPDH coupling
O=C(Nc1nnc(S(=O)(=O)N2CCOCC2)s1)c1ccc(F)cc1 | 3% | 10% | -1% | -2% | 11% | 16µM* | ? | -5% | ? | ? | 40µM*
CCCCOC(=O)c1ccc(NC(=O)Cn2nnc3sc4c(c3c2=O)CCCC4)cc1 | 2% | · | · | 0% | · | · | · | · | · | · | ·
Cc1ccc(NS(=O)(=O)c2cc(NC(=O)c3ccc4c(c3)NC(=O)CS4)ccc2C)c(C)c1 | ? | -1% | 1% | · | 3% | 16µM* | -12% | -19% | -4% | -1% | 3%
COc1ccccc1NC(=O)C(=O)NCC(c1ccc2c(c1)OCO2)N1CCOCC1 (stereo not drawn) | 2% | · | · | -3% | · | · | · | · | · | · | ·
Cc1ccccc1N1C(=O)c2sc3nc4c(c(=O)n3c2C1=O)CCC4 | ? | -81% | ? | ? | 3% | -18% | · | · | · | · | ·
CCCn1nnc(NC(=O)Cc2ccccc2)n1 | 0% | -1% | 2% | ? | 6% | 3% | · | · | · | · | ·
